Calb FLC – C. albicans growth inhibition with fluconazole, primary screen, CaCi-2 strain, Alamar Blue fluorescence; growth inhibition, % (no concentration beside the values); 300,000 tested, 0.57% active; C. albicans CaCi-2 (fluconazole-resistant clinical isolate) + fluconazole, 48 h; AID 1979, 2009;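 active means growth inhibition above about 58% in most replicates, limit read from the data, passing the limit was not always enough; inconclusive means exactly half the replicates above a set limit; inactive means most replicates below a set limit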;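 further: all wells also contain fluconazole at 8 µg/ml as a sub-toxic cotreatment; 0% = median of DMSO wells and 100% = median of geldanamycin control wells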
PfHsp90 yeast 2 – growth inhibition of PfHsp90-expressing yeast, primary screen, antimalarial PfHsp90 inhibitor project, S. cerevisiae, BacTiter-Glo luminescence, single point, set 2 | BacTiter-Glo ATP, 48 h; yeast lacking PDR1 and PDR3 efflux regulators | inhibition, % at 9.4 µM | 310,000 tested, 0.32% active | AID 504621, 2011;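 active means every replicate shows inhibition above about 80%, whatever the replicate mean, limit read from the data; inconclusive means mean inhibition reaches the set limit but some replicate falls short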;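 further: 0% = DMSO neutral controls and 100% = 20 µM radicicol positive controls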
Beta cell apopt – inhibitors of cytokine-induced beta cell apoptosis, primary screen, luminescence | INS-1E cytokine-induced death, ATP luminescence, 48 h; percent of positive-control rescue, neutral wells zero | protection from apoptosis, % (test concentration not listed) | 300,000 tested, 0.8% active;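 active means Every replicate reaches about 75%, or at least half do and their mean reaches it too, limit read from the data; inconclusive means At least half of replicates reach the limit but their mean does not; inactive means Under half of replicates reach the limit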;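 further: 0% = cytokine-treated negative control wells and 100% = positive control rescue; higher means more ATP so stronger rescue from cytokine killing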
CSC inhib – cancer stem cell viability inhibitors, primary screen, luminescence. inhibition, % at 7.5 µM. cancer stem cell-like cells viability. AID 2717, 2010. 300,000 tested, 1.1% active; in the data active means inhibition above about 75%; inconclusive means no clear call, values can overlap the other calls; tested in HMLE shEcad cells
Shn3 inh set2 – reduction of Shn3 3'UTR firefly luciferase signal, primary screen, Schnurri-3 inhibitor project, cell-based, Clone20 osteoblasts, set 2 | inhibition, % at 12.5 µM | 360,000 tested, 0.52% active | Clone20 osteoblast Shn3 3'UTR firefly luciferase, 24 h;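 active means mean inhibition of at least 75% with every replicate also reaching 75%; inconclusive means mean inhibition at least 75% but some replicate below; inactive means mean inhibition below 75%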;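 further: 0% = median of neutral control wells and 100% = pilot-screen positive control compound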
An asterisk follows results filed as active; u = inconclusive; x = no result given; + = active, no number. A selection: hits, their analogues and other compounds. The true share with any hit is near 2.2%.

SMILES	Calb FLC	PfHsp90 yeast 2	Beta cell apopt	CSC inhib	Shn3 inh set2
c1csc(-c2csc3ncnc(NCCCN4CCOCC4)c23)c1	-4.0	-44.9	76.2*	0.2	79.2
C/C(=N\NC(=O)c1nnn(-c2nonc2N)c1CN1CCc2ccccc21)c1ccccc1O	-26.7	-17.1	92.2*	91.5*	u
O=C(N/N=C\C=C\c1ccc([N+](=O)[O-])o1)c1cccs1	91.3*	3.3	3.6	10.2	-5.3
C/C(=N\NC(=O)C(C)n1nc(C)c([N+](=O)[O-])c1C)c1ccccc1O (configuration not stated)	-12.0	-0.7	91.6*	15.3	56.9
CSc1nc(Cl)c(C#N)c(-c2ccc(C)cc2)n1	81.3*	-31.4	3.3	10.7	-2.3
C=CCOC(=O)c1sc(NC(=O)c2ccco2)nc1C	78.5*	9.5	18.5	70.9	-47.8
O=C(CNc1cccc2ccccc12)N/N=C/C(Br)=C/c1ccccc1	-10.7	2.1	-9.4	47.0	90.5*
CCC(/C=C1\Sc2ccc(OC)cc2N1CC)=C\c1sc2ccc(OC)cc2[n+]1CCCS(=O)(=O)[O-]	3.8	21.5	102.6*	15.3	74.9
CC1=C(/C=C/C(C)=C/C=C/C(C)=C\C(=O)O)C(C)(C)CCC1	x	-16.0	-16.7	8.9	-7.9
O=C(N/N=C/c1cc([N+](=O)[O-])ccc1O)c1c[nH]c2ccccc12	1.8	16.3	78.1*	u	-1.9
O=C(N/N=C/c1ccc(F)cc1)c1ccc(Br)cc1	u	x	3.5	8.7	-41.7
CCCCNC(=O)c1ccc(Cn2c(=S)[nH]c3c([nH]c4ccc(OC)cc43)c2=O)cc1	-1.8	3.1	101.5*	140.0*	42.5
Cc1cc(C)cc(NC(=O)CCc2nc3sc4c(c3c(=O)[nH]2)CCCC4)c1	-1.0	-3.6	x	89.0*	-43.8
Nc1ncncc1-c1ccc2ccccc2c1	-8.9	-4.4	-5.7	8.0	5.9
CCCCCCCCCCC[C@@H](C[C@@H]1OC(=O)[C@H]1CCCCCC)OC(=O)[C@H](CC(C)C)NC=O	x	-4.6	3.8	102.4*	63.4
CCCCCCC(=O)N(O)C1CC(=O)N(c2ccc(Cl)cc2)C1=O (configuration not stated)	-2.1	110.3*	x	-0.6	-17.1
CN(C)/C=C/C(=O)c1ccc2noc(-c3cccc(F)c3)c2c1	28.7	107.1*	-4.8	0.7	-7.0
CCc1ccc(Nc2n[n+](-c3ccccc3)c(-c3ccc(N(CC)CC)cc3)s2)cc1	3.4	10.5	108.3*	34.2	82.0
CCCCCCSc1ccc([C@H]2N[C@@](Cc3ccccc3)(C(=O)OC)[C@H]3C(=O)N(C)C(=O)[C@@H]23)cc1	-5.7	0.9	99.1*	22.0	18.3
O=C(Nc1cscc1S(=O)(=O)c1ccccc1)c1ccccc1Cl	-2.7	0.6	-2.9	11.5	12.2
O=C(CN1C(=O)C(=O)N(C2CCCC2)C1=O)Nc1ccc([N+](=O)[O-])cc1	x	-25.7	x	x	17.6
O=C(c1ccccc1NS(=O)(=O)c1ccc(F)cc1F)N1CCCCC1	x	0.0	-3.8	-4.3	-0.8
O=C1/C(=C\c2cccc(O)c2)SC(=S)N1Cc1ccccc1	5.7	10.1	-5.8	19.9	1.4
Cn1c(C2CCCCC2)nc2ccccc21	5.6	10.3	3.1	32.2	-4.3
O=C(O)C(Oc1ccc2ccccc2c1)c1ccccc1 (configuration not stated)	-6.5	9.0	3.3	3.0	-2.0
SMILES	Calb FLC	PfHsp90 yeast 2	Beta cell apopt	CSC inhib	Shn3 inh set2
O=C(/C=C/c1ccccc1)NCCS(=O)(=O)N1CCN(c2ccc(F)cc2)CC1	-2.0	x	0.2	3.3	4.4
O=C(Nc1ccccn1)c1ccc(Cl)s1	-13.5	22.0	-8.4	-1.1	-89.8
C/C(=N\NC(=O)c1cc(-c2cccs2)nc2ccccc12)c1ccccn1	95.0*	1.3	102.2*	135.9*	93.7*
COc1ccc(O)c(/C=N/NC(=O)c2c(C)nnn2-c2nonc2N)c1	62.6*	1.5	30.6	x	68.1
CCCCC(Nc1ncnc2ccccc12)C(=O)O (configuration not stated)	-9.2	-29.6	-3.0	-0.9	-17.5
CCN(CC)C(=O)C1CCN(S(=O)(=O)c2ccc3oc4ccccc4c3c2)CC1	-5.8	-6.6	15.8	23.4	85.8*
CCn1c(SCC(=O)N2CCN(c3ccc(F)cc3)CC2)nc2ccccc2c1=O	14.9	-1.3	-0.8	76.9*	4.4
O=C(NNC(=S)NC(=O)C12CC3CC(CC(C3)C1)C2)c1ccncc1	102.9*	61.6	22.3	-10.9	54.5
CCOC(=O)c1ccc(N2C(=O)CC(N3CCC(O)(c4ccc(Cl)cc4)CC3)C2=O)cc1 (configuration not stated)	-5.9	101.3*	0.2	3.6	-10.0
CCN(CC)c1ccc(C(=S)NCc2ccccc2)cc1	-3.7	5.8	3.7	18.1	11.2
C[C@@H]1CN([C@@H](C)CO)C(=O)c2cc(Br)cnc2O[C@H]1CN(C)C(=O)c1ccc2c(c1)OCO2	x	x	x	x	-11.4
O=C(Nc1nnc(C2CC2)o1)c1ccc(S(=O)(=O)N2CCCc3ccccc32)cc1	u	-35.2	27.0	22.3	77.7
CCOC(=O)/C(=N/Nc1ccccc1)N1CCCc2ccccc21	-9.9	-3.1	2.2	4.8	9.0
COc1cc(NC(C)CCCN)c2ncccc2c1 (configuration not stated)	5.1	9.2	121.4*	105.1*	6.5
Cc1cc(O)c2c(c1O)C(=O)[C@]13C(=C2O)C(=O)[C@@H]2[C@@H](O)[C@H]1[C@@H]1[C@H](O)[C@H]3C(=O)C3=C(O)c4c(O)cc(C)c(O)c4C(=O)[C@]312	x	x	x	x	92.0*
CCN1CCN(c2ccc(S(=O)(=O)N3CCCCC3)cc2NC(=O)/C=C/c2ccc([N+](=O)[O-])cc2)CC1	-3.0	x	3.8	-1.5	-36.5
CC(C)(C)NC(=O)C(=O)NNC(=O)c1cccc(F)c1	7.8	-0.3	-0.5	x	-25.2
COc1ccc(-c2nc3ccc(C)cn3c2NCc2ccccc2)cc1SC1CCCCC1	8.0	-16.7	99.4*	-9.6	97.5*
Cc1ccc(-c2csc3ncnc(Sc4nnc(CN5CCCCCC5=O)o4)c23)cc1	u	18.7	-1.3	81.0*	7.2
O=C(/C=C/c1ccc(F)cc1)N1CCN(c2ccccn2)CC1	87.2*	4.3	0.1	-3.7	0.7
CCCNC(=O)C1(C)CCCN(Cc2ccc(-c3ccccc3)cc2)C1 (configuration not stated)	x	x	x	x	21.9
Oc1ccccc1N=Nc1nc(-c2ccccc2)c(-c2ccccc2)[nH]1	1.2	106.4*	86.0*	x	88.5*
Cc1nn(C)c(C(=O)NCc2ccc(Cl)cc2)c1Cl	0.3	-12.6	u	-6.2	86.1*
CCC(C)(C)c1ccc(Oc2cccc(C(=O)O)c2)cc1	20.5	1.3	-2.2	19.5	-47.3

Bioassay records deposited in PubChem BioAssay by Broad Institute.
